Reference: PubChem BioAssay (NCATS)
Records with an inconclusive call do not appear. Entries that show only a call come without a potency. Activity calls are given as the source filed them. Calls come from the whole dose curve; as a rule, active = well fitted curve in the direction sought with a large enough effect; inconclusive = small, poorly fitted or top-dose-only effect, or another doubt; inactive = no such curve, though single readings can be large; an effect the other way counts as inactive or inconclusive.

Tests used:
[1] = P-glycoprotein substrates identified in KB-3-1 adenocarcinoma cell line, qHTS therapeutic library screen (AID 1346986); note: nearly all actives have a fitted effect of over 60% in size;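 note: potency is for cytotoxicity meaning loss of cell viability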
How it was run: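 In 1536-well format, 500 cells/well received pinned compound titrations and were incubated 72 h, 5% CO2. Viability was read by CellTiter-Glo; cytotoxic if AC50 < 10 uM and efficacy >50%.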

[2] = P-glycoprotein substrates identified in KB-8-5-11 adenocarcinoma cell line, qHTS therapeutic library screen (AID 1346987); note: nearly all actives have a fitted effect of over 65% in size
How it was run: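 Compounds are pinned in dose-response onto KB-8-5-11 cells (500 cells/well, colchicine-free medium) and left 72 h at 37 degree C. CellTiter-Glo luminescence then yields AC50 values.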
Potency is the fitted concentration of half-maximal effect.

| SMILES | Potency [1] | Potency [2] |
| --- | --- | --- |
| CC(=O)Nc1nc(C)c(-c2nc(N3CCCC(O)C3)no2)s1 (stereo not given) | 13 µM (active) | 18.4 µM (active) |
| CNc1nc(Nc2ccc(C(=O)N3CCOCC3)cc2OC)nc2[nH]cc(Cl)c12 | 7.31 µM (active) | 5.8 µM (active) |
| COC1CC(O[C@H]2CC[C@]3(C)C4CC[C@@]5(C)C(=O)[C@]4(CC[C@@H]3C2)CC[C@@H]5C2=CC(=O)OC2)OC(C)C1OC1OC(COC2OC(CO)C(O)C(O)C2O)C(O)C(O)C1O (stereo not given in full) | 3.48 µM (active) | 2.19 µM (active) |
| CC(=O)O[C@@H]1CC[C@@]2(C)C(CC[C@]3(C)C2[C@H](O)C=C2[C@H]4[C@@H](C)[C@H](C)CC[C@]4(C)CC[C@]23C)[C@@]1(C)C(=O)O (stereo not given in full) | inactive | inactive |
| CO[C@@H]1[C@H](O)CCC2(CO2)[C@H]1[C@@]1(C)O[C@@H]1CC=C(C)C (stereo not given in full) | inactive | inactive |
| CC(C)(CO)c1cc2cc(NC(=O)C3(c4ccc5c(c4)OC(F)(F)O5)CC3)c(F)cc2n1CC(O)CO (stereo not given) | inactive | inactive |
| C=C1C(=O)O[C@@H]2/C=C(/C)[C@@H](OC(C)=O)C/C=C(\C)C[C@@H](OC(=O)/C(=C/CO)CO)[C@@H]12 | inactive | inactive |
| C=C1[C@H]2CC[C@H](C(=O)O)[C@@]23CC[C@H](C3)C1(C)C | inactive | inactive |
| C/C=C(/C=C(C)/C=C/C=C/C=C(\C)C(=O)C12OC1C(O)(CCO)NC2=O)C(=O)OC (stereo not given) | inactive | inactive |
| CN1CCN(c2ccc(-c3cccc(CN4CCOCC4)c3)cc2NC(=O)c2c[nH]c(=O)cc2C(F)(F)F)CC1 | inactive | inactive |
